PubChem BioAssay (EPA / NIEHS)
Values joined by “and” are separate entries in the source; they are usually repeats but may differ in a detail not shown here. Equal entries are not always repeated. A structure can be active in one record and inactive in another. Active and inactive are the calls of the source. How the source made its calls: active means hit-call score of the fitted dose curve at least 0.9, where 1 is the maximum; inactive means score below 0.9.

Each compound was assayed on Interleukin-10 (IL10), IL10 (gene 3586) (assay: BSK_IMphg_IL10: BioMAP Diversity Plus: IMphg Assay for Interleukin-10 (IL10) Biomarker Activity (AID 2284294)). Settings: primary human endothelial cells with macrophages.
Experimental: BSK_IMphg is a cell-based, multiplexed-readout assay that uses venular endothelial cells and macrophages, a human vascular primary cell, with measurements taken at 24 hours after chemical dosing in a microplate: 96-well plate.BSK_IMphg_IL10 is an assay component measured in the BSK_IMphg assay. It measures IL-10 antibody related to regulation of gene expression using ELISA technology.Data from the assay component BSK_IMphg_IL10 was analyzed at the endpoint, BSK_IMphg_IL10, in the positive analysis fitting direction relative to DMSO as the negative control and baseline of activity. Using a type of binding reporter, gain or loss-of-signal activity can be used to understand protein changes. To generalize the intended target to other relatable targets, this assay endpoint is annotated to the 'cytokine' intended target family, where the subfamily is 'interleukins'.
The levels of cell surface (or secreted, indicated by the prefix "s") biomarker endpoints were measured by ELISA. Overt cytotoxicity to cells in confluent adherent cultures (all systems other than the BT system) was assessed by measuring total protein levels using sulforhodamine B (SRB) staining in parallel cultures at the time of biomarker measurements, indicated as SRB endpoints. For proliferation assays for adherent cell types, individual cell types are cultured at sub-confluence and relative cell numbers quantified by SRB staining at time points optimized for each system (48 h: 3C and CASM3C systems; 72 h: BT and HDF3CGF systems; 96 h: SAg system). SRB was performed by staining cells with 0.1% SRB after fixation with 10% TCA and reading wells at 560 nm.Viability and proliferation of PBMC (T cells) was quantified by Alamar Blue reduction for the SAg and BT systems. For PBMC viability (referred to as PBMC Cytotoxicity within the assay endpoint names), cells were plated (75,000/well in a 96-well plate) and then chemical samples added for 1 h before addition of activators, SEB and TSST-1 (20 ng/mL final concentration each). Cells were incubated for 90 h. Then, Alamar Blue (20 uL/well) (Invitrogen, Cat DAL1100) was added for 6 h, and the plates were read with a fluorescence microplate reader at 546/580 nm (excitation/emission). For PBMC proliferation, cells were plated and activated as above but incubated for only 16 h prior to addition of Alamar Blue. Plates were read after 6 h.
In the case of `OCCCCC(F)(F)C(F)(F)C(F)(F)C(F)(F)F`, the outcome is reported as “inactive”. With `NC(O)(C(F)(F)F)C(F)(F)F` the outcome was “inactive”. `CCOC(=O)CC(=O)C(F)(F)C(F)(F)F` was tested, and the outcome was “inactive”. For `FC(F)(F)C(F)(F)C(F)(F)C(F)(F)C(F)(F)C(F)(F)CC[Si](Cl)(Cl)Cl`, the outcome was “inactive”. In the case of `O=S(=O)(Cl)C(F)(F)C(F)(F)C(F)(F)C(F)(F)C(F)(F)C(F)(F)C(F)(F)C(F)(F)F`, the outcome is reported as “inactive” and the AC50 is reported as 54.1 µM (active). `CNS(=O)(=O)C(F)(F)C(F)(F)C(F)(F)C(F)(F)C(F)(F)C(F)(F)C(F)(F)C(F)(F)F` was tested, and the AC50 was 17.9 µM (active) and the outcome was “inactive”. For `C=C(C)C(=O)OCC(F)(F)C(F)(F)C(F)(F)C(F)F`, the outcome was “inactive”. In the case of `O=S(=O)(O)CCC(F)(F)C(F)(F)C(F)(F)C(F)(F)C(F)(F)C(F)(F)C(F)(F)C(F)(F)F`, the AC50 is reported as 30 µM (active). For `O=S(=O)(O)CCC(F)(F)C(F)(F)C(F)(F)C(F)(F)F`, the outcome was “inactive”. In the case of `O=S(=O)(OCC(F)(F)F)C(F)(F)C(F)(F)C(F)(F)C(F)(F)F`, the outcome is reported as “inactive”. In the case of `O=C(O)CCC(F)(F)C(F)(F)C(F)(F)C(F)(F)C(F)(F)C(F)(F)C(F)(F)F`, the AC50 is reported as 3.33 µM (active). With `O=C(O)C(F)(F)C(F)(F)C(F)(F)C(=O)O` the outcome was “inactive”. For `O=C(Cl)C(F)(F)C(F)(F)C(F)(F)C(F)(F)C(F)(F)C(F)(F)C(F)(F)F`, the outcome was “inactive”. In the case of `O=C(F)C1(F)C(F)(F)C(F)(F)C(F)(F)C(F)(F)C1(F)F`, the outcome is reported as “inactive”. For `O=C(Cl)C(F)(F)C(F)(F)C(F)(F)C(F)(F)C(F)(F)C(F)(F)F`, the outcome was “inactive” and the AC50 was 7.98 µM (active) and 7.26 µM (active). In the case of `OC(O)C(F)(F)C(F)(F)F`, the outcome is reported as “inactive”. `NCC(F)(F)C(F)(F)C(F)(F)C(F)(F)C(F)(F)C(F)(F)C(F)(F)C(F)(F)F` was tested, and the outcome was “inactive”. For `NC(=O)C(F)(F)C(F)(F)C(F)(F)C(F)(F)C(N)=O`, the outcome was “inactive”. For `C=CC(=O)OCC(F)(F)C(F)(F)C(F)(F)COC(=O)C=C`, the AC50 was 38.3 µM (active) and 41.1 µM (active). For `COC(F)(C(F)F)C(F)(F)F` (stereo not given), the outcome was “inactive”. With `NC(=O)C(F)(F)C(F)(F)C(F)(F)C(F)F` the outcome was “inactive”. With `O=C(O)C(F)(F)C(F)(F)C(F)(F)OC(F)(C(F)(F)F)C(F)(F)F` the outcome was “inactive”. `OCC(F)(F)C(F)(F)C(F)(F)C(F)(F)C(F)(F)C(F)(F)C(F)(F)C(F)(F)CO` was tested, and the AC50 was 21.5 µM (active) and 42.7 µM (active). `NS(=O)(=O)C(F)(F)C(F)(F)C(F)(F)C(F)(F)C(F)(F)C(F)(F)F` was tested, and the AC50 was 28.1 µM (active) and 22.7 µM (active). For `NC(=O)C(F)(F)C(F)(F)C(F)(F)C(F)(F)C(F)(F)C(F)(F)C(F)(F)F`, the outcome was “inactive”. In the case of `FC(F)(F)C(F)(F)C(F)(F)C(F)(F)C(F)(F)C(F)(F)C(F)(F)CCI`, the outcome is reported as “inactive”. In the case of `C=CC(=O)OCC(F)(F)C(F)(F)C(F)(F)C(F)(F)C(F)(F)C(F)(F)C(F)(F)C(F)F`, the outcome is reported as “inactive”. In the case of `O=C(O)C(F)(F)C(F)(F)C(F)(F)OC(F)(F)F`, the outcome is reported as “inactive”. In the case of `FC(F)(F)C(F)(F)C(F)(F)CC1CO1` (stereo not given), the outcome is reported as “inactive”. For `OCC(O)CC(F)(F)C(F)(F)C(F)(F)C(F)(F)C(F)(F)C(F)(F)C(F)(F)C(F)(F)F` (stereo not given), the outcome was “inactive”. For `NCC(F)(F)C(F)(F)C(F)(F)C(F)(F)C(F)(F)C(F)(F)F`, the outcome was “inactive”. `NC(=O)C(F)(F)C(F)(F)C(F)(F)F` was tested, and the outcome was “inactive”. For `CCN(CCO)S(=O)(=O)C(F)(F)C(F)(F)C(F)(F)C(F)(F)C(F)(F)C(F)(F)C(F)(F)C(F)(F)F`, the outcome was “inactive”. In the case of `OCCCC(F)(F)C(F)(F)C(F)(F)C(F)(F)C(F)(F)C(F)(F)C(F)(F)C(F)(F)F`, the AC50 is reported as 40.8 µM (active) and 32.2 µM (active). In the case of `O=C(O)CCC(F)(F)C(F)(F)C(F)(F)F`, the outcome is reported as “inactive”. With `OCC(F)(F)C(F)(F)C(F)(F)CO` the outcome was “inactive”. `CO[Si](C)(CCC(F)(F)C(F)(F)C(F)(F)C(F)(F)C(F)(F)C(F)(F)F)OC` was tested, and the outcome was “inactive”.
